Experimental findings from the supplement of paper PMC12067093, “Discovery and optimisation of a covalent ligand for TRIM25 and its application to targeted protein ubiquitination” (Chemical Science, 2025) are described below.

Compound in this experiment: Cc1cc(ccc1-c1ccccc1)C(=O)N1CCCN(CC1)C(=O)CCl [compound 10]
The experiment can be described thus: probe-labelled cysteine peptide fold change vs DMSO (competition) (log2 fold change); higher = less target engagement (more negative = stronger competition). Particulars: THP-1, incubation time: 4 h.

About 21,000 targets were measured; listed, in parts, are those with the largest changes and a random draw of the rest.
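Also: competitive profiling in live THP-1 cells: cysteine peptides tagged with an iodoacetamide desthiobiotin (IA-DTB) probe, intensity after compound treatment relative to DMSO-treated cells.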

UniProt P13716, sequence (P13716 whole entry, looked up): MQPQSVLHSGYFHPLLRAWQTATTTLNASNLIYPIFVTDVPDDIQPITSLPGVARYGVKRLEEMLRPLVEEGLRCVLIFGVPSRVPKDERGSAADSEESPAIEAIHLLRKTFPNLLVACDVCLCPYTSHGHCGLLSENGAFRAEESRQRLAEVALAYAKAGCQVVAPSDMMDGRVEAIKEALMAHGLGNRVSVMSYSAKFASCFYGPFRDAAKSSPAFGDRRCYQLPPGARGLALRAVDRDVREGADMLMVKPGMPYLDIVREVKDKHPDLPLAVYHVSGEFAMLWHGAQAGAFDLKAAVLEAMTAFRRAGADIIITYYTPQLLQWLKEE
UniProt Q13443, sequence (Q13443 whole entry, looked up): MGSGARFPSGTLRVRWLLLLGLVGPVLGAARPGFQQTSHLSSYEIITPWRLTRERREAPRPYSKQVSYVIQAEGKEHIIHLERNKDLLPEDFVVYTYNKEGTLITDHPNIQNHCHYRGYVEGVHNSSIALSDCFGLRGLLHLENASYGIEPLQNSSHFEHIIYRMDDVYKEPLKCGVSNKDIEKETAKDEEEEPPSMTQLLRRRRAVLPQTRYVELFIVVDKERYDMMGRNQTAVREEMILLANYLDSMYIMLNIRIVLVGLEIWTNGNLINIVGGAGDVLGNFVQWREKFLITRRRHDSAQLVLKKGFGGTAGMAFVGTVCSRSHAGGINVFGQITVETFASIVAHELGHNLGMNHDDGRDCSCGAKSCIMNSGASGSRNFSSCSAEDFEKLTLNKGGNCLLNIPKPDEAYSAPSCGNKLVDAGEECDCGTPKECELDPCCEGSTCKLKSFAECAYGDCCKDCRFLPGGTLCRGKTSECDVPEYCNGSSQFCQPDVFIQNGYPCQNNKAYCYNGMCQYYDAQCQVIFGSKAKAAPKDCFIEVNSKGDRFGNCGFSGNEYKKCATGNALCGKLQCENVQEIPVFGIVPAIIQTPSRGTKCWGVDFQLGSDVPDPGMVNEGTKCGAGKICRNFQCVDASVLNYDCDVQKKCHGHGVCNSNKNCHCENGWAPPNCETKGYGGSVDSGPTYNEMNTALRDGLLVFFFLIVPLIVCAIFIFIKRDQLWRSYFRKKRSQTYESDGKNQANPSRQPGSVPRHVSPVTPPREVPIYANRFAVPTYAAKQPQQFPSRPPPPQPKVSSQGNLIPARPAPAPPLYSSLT
UniProt Q9H1A4, sequence (Q9H1A4 whole entry, looked up): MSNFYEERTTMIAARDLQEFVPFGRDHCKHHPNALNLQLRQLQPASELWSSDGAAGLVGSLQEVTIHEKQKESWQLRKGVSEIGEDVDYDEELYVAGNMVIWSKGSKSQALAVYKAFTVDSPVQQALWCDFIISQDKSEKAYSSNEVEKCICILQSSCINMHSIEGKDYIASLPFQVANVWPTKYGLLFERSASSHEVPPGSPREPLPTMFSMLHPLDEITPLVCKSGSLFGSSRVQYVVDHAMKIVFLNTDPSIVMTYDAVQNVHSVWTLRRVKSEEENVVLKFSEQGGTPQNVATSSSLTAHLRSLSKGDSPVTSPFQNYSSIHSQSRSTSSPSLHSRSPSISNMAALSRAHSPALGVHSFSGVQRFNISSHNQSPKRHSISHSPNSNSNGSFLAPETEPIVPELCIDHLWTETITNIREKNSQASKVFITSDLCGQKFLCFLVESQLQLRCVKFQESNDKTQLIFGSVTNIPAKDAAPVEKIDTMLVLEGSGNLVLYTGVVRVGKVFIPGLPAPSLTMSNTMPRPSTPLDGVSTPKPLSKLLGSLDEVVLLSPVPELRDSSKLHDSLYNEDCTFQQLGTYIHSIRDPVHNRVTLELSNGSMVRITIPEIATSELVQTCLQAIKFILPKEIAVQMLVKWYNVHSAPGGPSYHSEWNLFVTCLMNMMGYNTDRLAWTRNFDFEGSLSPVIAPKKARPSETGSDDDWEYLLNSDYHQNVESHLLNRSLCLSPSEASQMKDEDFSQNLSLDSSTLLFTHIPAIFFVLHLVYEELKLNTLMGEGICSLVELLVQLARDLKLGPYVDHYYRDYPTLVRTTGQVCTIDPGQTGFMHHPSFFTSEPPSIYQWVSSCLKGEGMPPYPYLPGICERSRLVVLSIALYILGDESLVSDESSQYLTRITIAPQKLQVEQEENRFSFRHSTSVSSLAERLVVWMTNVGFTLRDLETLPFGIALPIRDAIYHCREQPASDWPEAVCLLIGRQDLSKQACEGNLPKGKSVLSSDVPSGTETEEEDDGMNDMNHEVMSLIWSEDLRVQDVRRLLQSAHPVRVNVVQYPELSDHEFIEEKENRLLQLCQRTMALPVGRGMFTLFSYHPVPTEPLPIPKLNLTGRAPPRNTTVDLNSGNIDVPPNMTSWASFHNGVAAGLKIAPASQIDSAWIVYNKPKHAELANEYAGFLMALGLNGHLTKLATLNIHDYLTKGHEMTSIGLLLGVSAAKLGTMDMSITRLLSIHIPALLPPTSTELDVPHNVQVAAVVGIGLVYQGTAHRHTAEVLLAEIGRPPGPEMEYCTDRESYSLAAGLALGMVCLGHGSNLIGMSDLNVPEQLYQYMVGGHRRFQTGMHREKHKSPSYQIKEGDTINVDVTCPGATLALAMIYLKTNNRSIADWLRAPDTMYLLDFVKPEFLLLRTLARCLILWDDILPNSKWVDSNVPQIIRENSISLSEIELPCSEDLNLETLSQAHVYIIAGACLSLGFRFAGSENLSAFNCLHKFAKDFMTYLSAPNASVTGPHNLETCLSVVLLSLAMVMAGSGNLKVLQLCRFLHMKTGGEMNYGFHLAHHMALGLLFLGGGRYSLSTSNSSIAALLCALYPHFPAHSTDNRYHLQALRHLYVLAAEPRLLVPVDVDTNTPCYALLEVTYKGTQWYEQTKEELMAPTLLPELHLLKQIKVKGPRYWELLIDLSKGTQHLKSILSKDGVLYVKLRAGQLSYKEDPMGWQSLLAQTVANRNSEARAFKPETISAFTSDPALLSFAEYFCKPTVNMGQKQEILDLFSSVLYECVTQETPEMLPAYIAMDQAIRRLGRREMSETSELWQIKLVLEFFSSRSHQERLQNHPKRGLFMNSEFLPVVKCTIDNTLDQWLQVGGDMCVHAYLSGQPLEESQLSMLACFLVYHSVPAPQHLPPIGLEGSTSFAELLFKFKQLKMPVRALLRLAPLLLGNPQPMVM
UniProt O60488, sequence (O60488 whole entry, looked up): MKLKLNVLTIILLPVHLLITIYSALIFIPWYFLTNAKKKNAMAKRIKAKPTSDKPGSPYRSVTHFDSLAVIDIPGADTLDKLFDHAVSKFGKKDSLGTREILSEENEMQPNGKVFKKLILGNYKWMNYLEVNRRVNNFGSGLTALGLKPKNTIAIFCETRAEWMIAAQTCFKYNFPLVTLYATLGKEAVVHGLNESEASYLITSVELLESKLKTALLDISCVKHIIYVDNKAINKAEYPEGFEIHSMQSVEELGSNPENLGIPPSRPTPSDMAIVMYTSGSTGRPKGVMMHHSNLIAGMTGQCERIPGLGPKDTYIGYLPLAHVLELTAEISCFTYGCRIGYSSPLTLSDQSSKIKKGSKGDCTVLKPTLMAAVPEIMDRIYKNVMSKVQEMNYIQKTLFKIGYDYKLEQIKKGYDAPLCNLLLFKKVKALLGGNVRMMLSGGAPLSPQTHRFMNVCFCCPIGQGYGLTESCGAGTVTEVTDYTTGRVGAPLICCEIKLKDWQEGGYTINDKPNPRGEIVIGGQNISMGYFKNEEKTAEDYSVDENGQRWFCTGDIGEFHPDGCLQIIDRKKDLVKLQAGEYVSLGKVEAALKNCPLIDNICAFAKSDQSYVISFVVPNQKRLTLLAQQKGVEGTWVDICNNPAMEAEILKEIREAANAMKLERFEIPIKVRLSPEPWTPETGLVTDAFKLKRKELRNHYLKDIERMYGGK
UniProt Q17R89, sequence (Q17R89 whole entry): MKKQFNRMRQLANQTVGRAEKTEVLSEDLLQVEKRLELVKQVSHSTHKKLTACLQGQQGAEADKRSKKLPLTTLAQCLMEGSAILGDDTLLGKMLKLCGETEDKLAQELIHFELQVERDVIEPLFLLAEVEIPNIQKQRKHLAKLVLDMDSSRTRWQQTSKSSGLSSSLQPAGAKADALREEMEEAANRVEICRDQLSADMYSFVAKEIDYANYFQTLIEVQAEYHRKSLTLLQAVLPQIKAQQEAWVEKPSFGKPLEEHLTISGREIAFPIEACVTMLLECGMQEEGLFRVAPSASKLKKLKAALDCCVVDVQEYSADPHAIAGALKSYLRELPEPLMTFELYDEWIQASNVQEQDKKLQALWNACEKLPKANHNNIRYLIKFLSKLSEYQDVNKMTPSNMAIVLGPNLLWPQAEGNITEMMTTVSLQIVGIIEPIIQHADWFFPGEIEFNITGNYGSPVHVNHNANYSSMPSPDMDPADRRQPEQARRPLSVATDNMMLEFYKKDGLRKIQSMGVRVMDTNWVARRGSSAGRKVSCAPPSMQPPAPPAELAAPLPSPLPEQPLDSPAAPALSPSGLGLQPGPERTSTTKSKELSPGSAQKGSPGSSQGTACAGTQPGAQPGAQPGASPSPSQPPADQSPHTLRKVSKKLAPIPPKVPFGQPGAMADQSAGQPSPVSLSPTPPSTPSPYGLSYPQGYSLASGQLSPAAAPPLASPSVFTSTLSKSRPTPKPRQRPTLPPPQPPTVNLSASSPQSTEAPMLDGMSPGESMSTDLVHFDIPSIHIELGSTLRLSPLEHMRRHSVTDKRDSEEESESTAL
UniProt P55263, sequence (P55263 whole entry, looked up): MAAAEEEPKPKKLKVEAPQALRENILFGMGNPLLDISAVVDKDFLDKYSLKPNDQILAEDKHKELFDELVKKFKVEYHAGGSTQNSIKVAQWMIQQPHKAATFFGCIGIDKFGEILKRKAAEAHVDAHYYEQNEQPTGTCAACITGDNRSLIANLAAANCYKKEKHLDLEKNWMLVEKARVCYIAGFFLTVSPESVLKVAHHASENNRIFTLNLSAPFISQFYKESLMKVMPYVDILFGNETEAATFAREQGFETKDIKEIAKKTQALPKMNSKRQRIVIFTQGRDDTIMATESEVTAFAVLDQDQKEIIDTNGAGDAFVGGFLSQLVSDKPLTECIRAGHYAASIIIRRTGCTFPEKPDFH

In the case of “ANAPC1_Q9H1A4_1630_LLVPVDVDTNTPCYALLEVTYK (UniProt Q9H1A4)”, the “probe-labelled cysteine peptide fold change” value runs as follows: (10 µM) -0.151; (50 µM) 0.155.

For “ALAD_P13716_75_CVLIFGVPSR (UniProt P13716)”, the “probe-labelled cysteine peptide fold change” value by setting is: (10 µM) 0.166; (50 µM) 0.185.

As for “ALDH9A1_P49189_267_SPLIIFSDCDMNNAVK (UniProt P49189)”, the “probe-labelled cysteine peptide fold change” value (10 µM) was 0.208 and the “probe-labelled cysteine peptide fold change” value (50 µM) came out at 0.2.

Turning to “ARPC1B_O15143_227_VAWVSHDSTVCLADADKK (UniProt O15143)”, the “probe-labelled cysteine peptide fold change” value (10 µM) was found to be 0.103 and the “probe-labelled cysteine peptide fold change” value (50 µM) is -0.0807.

For “AKR1B1_P15121_299_VCALLSCTSHK (UniProt P15121)”, the “probe-labelled cysteine peptide fold change” value reads like this: (10 µM) -0.208; (50 µM) -2.38.

As to “ACSL4_O60488_420_GYDAPLCNLLLFKK (UniProt O60488)”, the “probe-labelled cysteine peptide fold change” value is -0.291 (10 µM) and -1.12 (50 µM).

In the case of “ADK_P55263_160_SLIANLAAANCYKK (UniProt P55263)”, the “probe-labelled cysteine peptide fold change” value (10 µM) was -0.309 and the “probe-labelled cysteine peptide fold change” value (50 µM) is -1.01.

Regarding “ATM_Q13315_2323_KLDASCAANNPSLK (UniProt Q13315)”, the “probe-labelled cysteine peptide fold change” value is, setting by setting: (10 µM) -0.12; (50 µM) -0.242.

Regarding “ARHGAP44_Q17R89_193_ADALREEMEEAANRVEICR (UniProt Q17R89)”, the “probe-labelled cysteine peptide fold change” value (10 µM) is -0.0472 and the “probe-labelled cysteine peptide fold change” value (50 µM) is -0.212.

Take “AKR1B1_P15121_299+304_VCALLSCTSHK (UniProt P15121)”: the “probe-labelled cysteine peptide fold change” value (10 µM) is -0.497 and the “probe-labelled cysteine peptide fold change” value (50 µM) is -2.06.

Turning to “ADAM9_Q13443_539_DCFIEVNSK (UniProt Q13443)”, the “probe-labelled cysteine peptide fold change” value (10 µM) was -0.0729 and the “probe-labelled cysteine peptide fold change” value (50 µM) is -0.137.

For the target “APOOL_Q6UXV4_74_TATGCYIGWCK (UniProt Q6UXV4)”, the “probe-labelled cysteine peptide fold change” value reads like this: (10 µM) -0.823; (50 µM) -1.75.

Take “ACTR3B_Q9P1U1_408_DYEEYGPSICR (UniProt Q9P1U1)”: the “probe-labelled cysteine peptide fold change” value by setting is: (10 µM) 0.154; (50 µM) 0.0944.

Take “ATP5F1A_P25705_244_KLYCIYVAIGQK (UniProt P25705)”: the “probe-labelled cysteine peptide fold change” value is -1.08 (10 µM) and 0.236 (50 µM).
